# Source: PubChem
# MBNL1 CUG block – qHTS Assay for Inhibitors of MBNL1-poly(CUG) RNA binding; AID 2675, 2010; actives 0.036% (n = 280,000); Potency, µM (highest dose often 57.5 µM), for the others: at the highest dose activity change, negative = inhibition, usual class: inhibitors; TR-FRET MBNL1-His/biotin-(CUG)12 binding, 665/545 ratio; active = well fitted inhibition curve with a large enough effect in the signal ratio, with a control signal flat, not every such curve was filed as active; inconclusive = small, poorly fitted or top-dose-only effect, or effect the other way, or a change in a side signal; inactive = no such curve, though single readings can be large or run the other way; the % refers to the signal ratio; also: potency is read from the fitted curve at half-maximal effect; % is scaled to controls: 0 for no effect and ±100 for the full control effect
# Target sequence (Q9NR56 whole entry, looked up): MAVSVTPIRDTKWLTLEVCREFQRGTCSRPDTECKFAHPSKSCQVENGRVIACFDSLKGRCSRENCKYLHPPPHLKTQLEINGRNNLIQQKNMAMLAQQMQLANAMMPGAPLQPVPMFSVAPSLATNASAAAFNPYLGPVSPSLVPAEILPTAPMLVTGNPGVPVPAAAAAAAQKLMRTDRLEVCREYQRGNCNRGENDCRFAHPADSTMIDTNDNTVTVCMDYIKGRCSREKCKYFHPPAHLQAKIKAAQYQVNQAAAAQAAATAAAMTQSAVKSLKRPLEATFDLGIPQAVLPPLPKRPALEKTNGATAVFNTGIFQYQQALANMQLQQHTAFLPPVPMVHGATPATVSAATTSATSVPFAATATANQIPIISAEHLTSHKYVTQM
#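 MBNL1-His + Biotin-(CUG)12, cpd titration 92 nM–58 uM; Tb anti-His Ab 0.055 ng/ul, SA-XL665 5 nM (final); 60 min RT; ratiometric 665/545 nm, Ex 340 nm; normalized to buffer and full-complex controls.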
# CtBP-E1A inh – qHTS Assay for Inhibitors of the CtBP/E1A Interaction; CtBP / adenovirus E1A interaction (AlphaScreen); AlphaScreen GST-E1A/His-CtBP binding, 1536-well; hits give low values; activity change, % (no concentration beside the values); actives 0.49% (n = 340,000); AID 651724, 2012; in the data active = activity change below about -65%; inconclusive = mostly about -30% to -63%; also: % is scaled to controls: 0 for no effect and ±100 for the full control effect
#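 Steps: dispense buffer (Tris pH 8.0, NaCl 300 mM, TCEP 1 mM, BSA, Tween 20); add 5X protein mix (GST-E1A, His-CtBP, 125 nM each); pin 23 nL compound; 2 h at 37 °C, dark; add 5X beads (50 ug/mL); 1 h; read.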
# L3MBTL1 inh – qHTS Assay for the Inhibitors of L3MBTL1. Potency, µM (highest dose often 57.1 µM), inactives show at the top dose activity, negative = inhibition, most hits filed as inhibitors. actives 0.66% (n = 230,000). AlphaScreen L3MBTL1–H3K9me1 peptide binding. Lethal(3)malignant brain tumor-like protein 1 (Homo sapiens), Q9Y468; also: potency is read from the fitted curve at half-maximal effect; % is scaled to controls: 0 for no effect and ±100 for the full control effect; nearly all actives have a fitted effect of over 60% in size
#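 L3MBTL1 (50 nM) pre-complexed 30 min with biotinylated H3(1-15)K9me1 peptide (75 nM), then compounds added for 30 min at room temperature; AlphaScreen streptavidin donor/nickel chelate acceptor beads (10 ug/mL final) read after 30 min dark incubation.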
# Eya2 phos inh – qHTS Assay for Inhibitors of the Phosphatase Activity of Eya2; actives 0.006% (n = 330,000); Potency, µM (series often up to 76.9 µM), without a hit: at the top dose activity, negative = inhibition, usual class: inhibitors; AID 488837, 2010; Protein phosphatase EYA2 (Homo sapiens), O00167; recombinant Eya2, OMFP fluorescence dephosphorylation (OMFP is methylfluorescein phosphate); also: potency is read from the fitted curve at half-maximal effect; % is scaled to controls: 0 for no effect and ±100 for the full control effect
#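 Eya2 protein (added as 0.2 uM solution) was preincubated with compound for 10 min at ambient temperature in 50 mM HEPES pH 7.5, 50 mM NaCl, 5 uM MgCl2, 0.05% BSA, 1 mM DTT. OMFP (added at 50 uM) then reacted 10 min; fluorescence read at 485/525 nm.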
# Six1-Eya2 blk – qHTS Assay for Inhibitors of the Six1/Eya2 Interaction. actives 0.56% (n = 360,000). Homeobox protein SIX1 (Homo sapiens) + Protein phosphatase EYA2 (Homo sapiens), …. AlphaScreen GST-Six1/His-Eya2 binding, biochemical; hits give low values. activity change, % (test concentration not listed); in the data active = activity change below about -65%; inconclusive = mostly about -30% to -63%; also: % is scaled to controls: 0 for no effect and ±100 for the full control effect
#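 Homogeneous AlphaScreen proximity assay pairing GST-Six1 with His-tagged Eya2 (added as 5X mix: 250 nM and 500 nM) in 50 mM Tris pH 8.0, 300 mM NaCl, 1 mM TCEP. Glutathione donor and nickel acceptor beads; 1 h, 37 °C, dark.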
# CBFb-RUNX1 inh – qHTS Assay for Compounds Blocking the Interaction Between CBF-beta and RUNX1 for the Treatment of Acute Myeloid Leukemia | Runt-related transcription factor 1 (Homo sapiens) + Core-binding factor subunit beta … | AlphaScreen CBFb-His/RUNX1-biotin binding, biochemical | Potency, µM (titrated, usually from 59.8 µM), without a hit: top-dose activity, negative = inhibition, usual class: inhibitors | 230,000 tested, under 10 active; also: % of control where 0% means no effect
#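 Room-temperature protein-protein interaction test with 30 nM each of His-tagged CBF-beta and biotinylated RUNX1, 15 min with compound, then 90 min with nickel plus streptavidin beads. Signal read in AlphaScreen mode.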
# An asterisk follows results filed as active; u = inconclusive; x = not tested or not shown; [ ] = remark or other dose. A selection: hits, their analogues and other compounds. The true share with any hit is near 0.89%. Unless noted, calls follow the shape of the dose curve; as a rule, active = well fitted curve in the direction sought with a large enough effect; inconclusive = small, poorly fitted or top-dose-only effect, or another doubt; inactive = no such curve, though single readings can be large; an effect the other way counts as inactive or inconclusive.
SMILES,MBNL1 CUG block,CtBP-E1A inh,L3MBTL1 inh,Eya2 phos inh,Six1-Eya2 blk,CBFb-RUNX1 inh
CNc1cccccc1=S,u,-2,4µM*,-5%,-14,x
O=C(c1ccc2c(=O)n(Cc3ccccc3Cl)c(=S)[nH]c2c1)N1CCOCC1,0%,5,x,-14%,-2,x
O=C(COC(=O)c1ccccc1O)Nc1cc([N+](=O)[O-])ccc1Cl,x,10,-1%,-1%,0,4%
Oc1c(Br)cc(Br)c2cccnc12,x,-78*,x,x,-75*,5%
NC(=O)c1cc2ccccc2o/c1=N/NC(=O)c1cccs1,u,-26,x,1%,u,8%
Cc1ccc(NCc2ccccc2O)cc1,0%,-17,x,9%,-15,-18%
CCSC1=NC(=O)/C(=C2/C=Cc3ccccc3N2CC)S1,u,-74*,x,-11%,-79*,u
CCC(=O)NC(c1ccc(OC)cc1)c1c(O)ccc2ccccc12 (stereo not drawn),2%,x,-1%,-2%,1,-8%
CCOc1ccc2c(c1)c(N=NC(=N)N)c(O)n2C,u,u,-2%,1%,-80*,-5%
Cc1c(CC(=O)N[C@@H](C)C(=O)O)c(=O)oc2cc3occ(-c4ccccc4)c3cc12,16%,x,x,11%,-69*,x
O=C(N/N=C/c1ccccc1O)C(=O)N1CCCCCC1,4%,-88*,x,-6%,-79*,x
COc1cc(OC)cc(-c2c(C#Cc3ccsc3)c3cc(-c4cccc5[nH]cc(C=O)c45)ccc3n2C)c1,x,0,0%,-17%,-3,x
FC(F)(F)C1=Nc2cccc3cccc(c23)N1,x,-2,2.5µM*,-12%,u,x
O=C(Nc1cccnc1)c1cc(-c2ccc(Cl)cc2Cl)on1,1%,6,x,4%,-2,x
COc1cc(/C=N\NC(=O)c2sc(N)nc2C)cc(OC)c1OC,u,-84*,36%,-14%,-82*,5%
Cc1ccc(/C=N/Nc2cc(C)nc(NCc3ccccc3)n2)cc1,x,-11,-23%,3%,-8,6%
CCOc1ccc(NC(=O)CN2CC(c3ccccc3)CC2=O)cc1 (stereo not drawn),u,5,11%,-16%,8,8%
O=C1C(=C(O)c2ccccc2)C(=O)c2ccccc21,u,-7,20%,31%,-3,11%
COc1cccc(C=NNC(=O)c2ccncc2)c1O,x,-94*,x,x,-80*,x
COc1ccc(CNc2ncnc3c2[nH]c2cc(OC)c(OC)cc23)cc1,-3%,u,-3%,-13%,u,-15%
CCOC(=O)C(=N/O)/C(C)=N/NC(=O)C(=O)Nc1cc(Cl)ccc1Cl,-6%,-2,25µM*,0%,-8,-5%
Cc1ccc(NC(=O)C2CCCN(C(=O)NCc3ccccc3)C2)c(C)c1 (stereo not drawn),-4%,-1,x,7%,1,x
O=C(C[C@H]1C[C@@H]2c3cc(NC(=O)c4ccc5c(c4)OCO5)ccc3O[C@@H]2[C@H](CO)O1)NCc1cc(F)ccc1F,x,-67*,x,x,-70*,x
NC(=Nc1ccc(N)cc1)C(N)=Nc1ccc(N)cc1,u,u,32µM*,7%,-65*,x
